Data taken from PubChem BioAssay (NCI).
About 83,000 compounds went through this panel and 20% of them were active in at least one assay; those are over-represented in the sample as a whole.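 Growth was measured after 48 h exposure to one concentration of compound in 96-well plates. Values under 10 count as active.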 Unmarked numbers belong to inactive results. The source made the active and inactive calls.

What was measured:
Experiment in all cases: NCI-60 one-dose screen, 48 h (100 = growth as untreated, 0 = no growth, -100 = all killed)
Conditions in all cases: 10 µM unless noted
NCI-H23 lung = test system: NCI-H23 lung
NCI-H226 lung = test system: NCI-H226 lung
NCI-H322M lung = test system: NCI-H322M lung
HOP-62 NSCLC = test system: HOP-62 NSCLC
NCI-H460 lung = test system: NCI-H460 lung
HOP-92 NSCLC = test system: HOP-92 NSCLC
NCI-H522 lung = test system: NCI-H522 lung
A549/ATCC NSCLC = test system: A549/ATCC NSCLC
786-0 renal = test system: 786-0 renal
COLO 205 colon = test system: COLO 205 colon
DU-145 prostate = test system: DU-145 prostate
K-562 leukemia = test system: K-562 leukemia
MALME-3M melanoma = test system: MALME-3M melanoma
MDA-MB-231 breast = test system: MDA-MB-231 breast
RXF 393 renal = test system: RXF 393 renal
SF-268 CNS = test system: SF-268 CNS
SF-539 CNS = test system: SF-539 CNS
UACC-257 melanoma = test system: UACC-257 melanoma
M14 melanoma = test system: M14 melanoma
SF-295 CNS = test system: SF-295 CNS

| Compound | growth (NCI-H23 lung) | growth (NCI-H226 lung) | growth (NCI-H322M lung) | growth (HOP-62 NSCLC) | growth (NCI-H460 lung) | growth (HOP-92 NSCLC) | growth (NCI-H522 lung) | growth (A549/ATCC NSCLC) | growth (786-0 renal) | growth (COLO 205 colon) | growth (DU-145 prostate) | growth (K-562 leukemia) | growth (MALME-3M melanoma) | growth (MDA-MB-231 breast) | growth (RXF 393 renal) | growth (SF-268 CNS) | growth (SF-539 CNS) | growth (UACC-257 melanoma) | growth (M14 melanoma) | growth (SF-295 CNS) |
| --- | --- | --- | --- | --- | --- | --- | --- | --- | --- | --- | --- | --- | --- | --- | --- | --- | --- | --- | --- | --- |
| O=[N+]([O-])c1ccc(OCCCOc2ccccc2)cc1 | 102% | 113% | 101% | 96.9% | 108% | 121% | 86.3% | 92.4% | 98.7% | 118% | 108% | 99% | 110% | 104% | 116% | 106% | 110% | 100% | 114% | – |
| O=C(Nc1cccc(-n2cc(-c3ccncc3)c(-c3ccc(Cl)c(O)c3)n2)c1)Nc1cc(C(F)(F)F)cc(C(F)(F)F)c1 | -7.93% (active) | 1.17% (active) | 5.11% (active) | -86.1% (active) | -55.7% (active) | -45.8% (active) | -50.1% (active) | -32.4% (active) | -46.8% (active) | -97.3% (active) | -28.2% (active) | -19.5% (active) | -23% (active) | -88.9% (active) | -66.7% (active) | -36.4% (active) | -63% (active) | -50.9% (active) | -37.2% (active) | – |
| Nc1cc2c([nH]c[n+]2CC#CCCl)c(SCC#CCCl)n1 | -72.2% (active) | -42.5% (active) | -66.6% (active) | -62.8% (active) | -7.39% (active) | -39.7% (active) | -90.7% (active) | -7.51% (active) | -86.5% (active) | -48.5% (active) | -5.81% (active) | 5.47% (active) | -46.4% (active) | -50.2% (active) | -90.5% (active) | -9.39% (active) | -75.3% (active) | -59.5% (active) | -90.9% (active) | – |
| COc1ccc(C2C=C(c3ccc(OC)c(OC)c3)N=C3SC=C(C)N32)c(Br)c1 (stereo not drawn) | 99.2% | 99.2% | 95.8% | 108% | 105% | 156% | 96.7% | 103% | 111% | 108% | 109% | 96.5% | 99% | 112% | 106% | 105% | 93.6% | 117% | 101% | – |
| c1ccc(-c2nc(N3CCNCC3)c3nc(-c4ccccc4)oc3n2)cc1 | -56.6% (active) | -61.3% (active) | 82% | -78.2% (active) | -73.7% (active) | 42% | -82.1% (active) | -77.2% (active) | -98.7% (active) | -84% (active) | -63.2% (active) | -10.7% (active) | 91.8% | -81% (active) | – | 36.1% | -40% (active) | 105% | 99.7% | 91.2% |
| O=S(=O)(NCCNc1nccc(-c2c(-c3ccc(O)cc3)nc3sccn23)n1)c1cccc2ccccc12 | 98.1% | 102% | 98.1% | 106% | 106% | 94.9% | 91.5% | 98.2% | 96.6% | 109% | 115% | 91.4% | 100% | 110% | 104% | 99% | 100% | 94.4% | 105% | – |
| COc1cc(/C=C/C(=O)c2ccc(Nc3ncnc4cc(OC)c(OC)cc34)cc2)cc(OC)c1 | 94.7% | 113% | 105% | 116% | 109% | 76.4% | 92.4% | 84.9% | 92.3% | 117% | 115% | 41.3% | 118% | 104% | – | 98.4% | 101% | 95.1% | 112% | 93.3% |
| CC(=O)Nc1ccc(S(=O)(=O)n2ccc(-c3ccc4c(c3)CCC(C)(C)O4)n2)cc1 | 56.6% | 52.4% | 89% | 94.4% | 41.4% | 69.8% | 54% | 57.8% | 79.8% | 88.8% | 83.5% | 36.7% | 82.5% | 88.6% | – | 77.3% | 73.8% | 46% | 64.7% | 60.2% |
| Fc1ccc(CNCCNc2ncnc3c2cnn3-c2ccccc2)cc1 | 103% | 102% | 100% | 90.4% | 104% | 61.8% | 99.9% | 91.7% | 83.5% | 89.6% | 114% | 83.3% | 92.4% | 79% | 74.6% | 92.3% | 100% | 85.6% | 103% | – |
| NNc1cccc(/C=C/c2ccccc2)cc1=O | 73.1% | 83% | 71.1% | 71.1% | 27.5% | 59.8% | 57.7% | 64.6% | 69.1% | 70.6% | 68.2% | 45.5% | 103% | 58.1% | 91.9% | 57.6% | 62.4% | 95.3% | 61.4% | – |
| Nc1nnc(-c2ccc3ccccc3c2O)o1 | 85.3% | 94.8% | 88% | 89.8% | 92.6% | 83% | 85.1% | 93.5% | 104% | 99.5% | 117% | 93.5% | 89.1% | 92.4% | 99.2% | 94.8% | 95.7% | 102% | 86.4% | – |
| COc1cc(-c2nn(-c3cccc(NC(=O)c4ccc(N5CCOCC5)c(C(F)(F)F)c4)c3)cc2-c2ccncc2)ccc1Cl | 15.6% | 42.5% | 54.2% | 29.5% | 5.02% (active) | 11.5% | 0.2% (active) | 3.58% (active) | -3.26% (active) | -43.4% (active) | 10.9% | 1.22% (active) | 36.2% | -25.2% (active) | -45.2% (active) | 22.5% | -68.9% (active) | 24.3% | 1.42% (active) | – |
| COc1ccc(-c2c(N)n[nH]c2-c2cc(OC)c3c(c2)OCCO3)cc1 | 87.6% | 93.3% | 107% | 78.3% | 83% | 87.6% | 12.5% | 56% | 88.9% | 66.8% | 96.1% | 12.1% | 39.3% | 87.7% | 74% | 79.9% | – | 88.1% | 65.2% | – |
| O=[N+]([O-])c1cnc(Sc2ccncn2)s1 | 77% | 110% | 99.1% | 92% | 97.3% | -64.9% (active) | -79.1% (active) | 95.9% | 93.1% | -77.4% (active) | -21.5% (active) | -44.4% (active) | -63.5% (active) | 75.4% | – | 35.7% | 91.1% | -18.7% (active) | 6.85% (active) | 102% |
| COc1cc(-c2nn(-c3cccc(NC(=O)Nc4ccc(Cl)c(C(F)(F)F)c4)c3)cc2-c2ccncc2)ccc1Cl | 5.69% (active) | 12.1% | 32.3% | 5.4% (active) | 1.7% (active) | -37.5% (active) | -13.9% (active) | -10.4% (active) | 15.1% | -91.6% (active) | 20.3% | 3.8% (active) | -14.9% (active) | -52.4% (active) | -27.8% (active) | 13.8% | 6.56% (active) | -37.6% (active) | -11.6% (active) | – |
| COc1ccc(C2C=C(c3ccc(N)cc3)N=C3SC=CN32)cc1OC (stereo not drawn) | 101% | 107% | 102% | 108% | 116% | 109% | 101% | 99.7% | 104% | 114% | 107% | 97.5% | 92.8% | 123% | 110% | 104% | 99.9% | 103% | 106% | – |
